# Article PMC5540273 (PLoS ONE, 2017)
# Assays:
# Details in all cases: concentration: 1 μM, replicates: in singlicate; n = 1
# AMPK-alpha1 = test system: T1, AMPK-alpha1
# T1 construct: gene PRKAA1
# AMPK-alpha2 = test system: T2, AMPK-alpha2
# T2 construct: gene PRKAA2
# ANKK1 = test system: ANKK1
# ARK5 = test system: T3, ARK5
# T3 construct: gene NUAK1
# ASK1 = test system: T4, ASK1
# T4 construct: gene MAP3K5
# ASK2 = test system: T5, ASK2
# T5 construct: gene MAP3K6
# AURKA = test system: AURKA
# AURKB = test system: AURKB
# AURKC = test system: AURKC
# AXL = test system: AXL
# BIKE = test system: T6, BIKE
# T6 construct: gene BMP2K
# BLK = test system: BLK
# BMPR1A = test system: BMPR1A
# BMPR1B = test system: BMPR1B
# BMPR2 = test system: BMPR2
# BMX = test system: BMX
# BRAF = test system: BRAF
# BRK = test system: T7, BRK
# T7 construct: gene PTK6
# BRSK1 = test system: BRSK1
# BRSK2 = test system: BRSK2
# 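Also: KINOMEscan kinase panel screen.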
Structure (SMILES),%Inh (AMPK-alpha1) [%],%Inh (AMPK-alpha2) [%],%Inh (ANKK1) [%],%Inh (ARK5) [%],%Inh (ASK1) [%],%Inh (ASK2) [%],%Inh (AURKA) [%],%Inh (AURKB) [%],%Inh (AURKC) [%],%Inh (AXL) [%],%Inh (BIKE) [%],%Inh (BLK) [%],%Inh (BMPR1A) [%],%Inh (BMPR1B) [%],%Inh (BMPR2) [%],%Inh (BMX) [%],%Inh (BRAF) [%],%Inh (BRK) [%],%Inh (BRSK1) [%],%Inh (BRSK2) [%]
Cl.Cl.Cl.N#Cc1ccc(CCNc2nccc(-c3cccc(CN4CCNCC4)c3)n2)cc1 [GSK2137462],25,14,15,17,20,4,20,0,15,44,25,0,0,0,0,12,0,8,0,2
CCc1ccc(-c2ccc3c(c2)-c2n[nH]cc2S(=O)(=O)N3C)cc1,0,1,0,13,6,0,0,0,11,51,12,9,0,0,0,0,0,0,0,4
Cc1ccc(NC(=O)Nc2ccccc2F)cc1-c1ccc(C(=O)Nc2ccncc2)cc1 [GSK1398477],7,23,0,8,12,21,0,0,27,25,28,51,7,0,0,29,20,34,15,13
COC(=O)C(NC(=O)NC1CCN(c2ccnc(Nc3ccc(F)cc3)n2)C1)c1ccccc1 (stereo not drawn) [GSK1379712],0,12,10,8,20,2,5,0,32,0,8,0,0,0,17,3,9,2,12,0
Nc1nccc(-c2c(-c3ccc(F)cc3)ncn2C2CCN(Cc3ccccc3)CC2)n1 [SB-219980],0,3,59,15,0,0,21,22,0,9,0,0,0,2,0,0,0,0,0,0
O=C(Nc1n[nH]c2nc(-c3cccs3)c(Br)cc12)C1CCCC1 [SB-743341],29,40,35,0,0,12,17,27,10,0,12,0,28,19,46,14,7,12,63,66
O=C1NC(=O)C(c2ccc(Cl)cc2)=C1Nc1cccc(Cl)c1 [SB-317651],0,0,0,0,3,0,0,35,0,20,0,12,0,0,0,3,0,0,0,1
Fc1ccc(-c2nn3cccc(F)c3c2-c2ccncc2)cc1 [GW475620],42,19,0,16,8,0,0,45,46,3,34,20,24,0,0,8,29,11,0,0
CNC(=O)c1ccc(C)c(-n2c(C)cc(OCc3ccc(F)cc3F)c(Br)c2=O)c1,0,5,0,0,15,0,0,0,0,0,3,0,39,0,0,0,0,0,0,0
CC(=O)c1c(C)c2cnc(Nc3ccn(C)n3)nc2n(C2CCCC2)c1=O,20,0,0,0,0,0,4,0,0,0,22,0,0,0,0,0,3,8,0,0
Cc1ccc(-c2nc(Nc3ccncc3)c3ccccc3n2)s1 [GSK189015],0,20,65,17,1,11,0,0,24,20,37,29,0,0,0,23,6,4,20,0
CNc1nc(-c2ccc3c(N)n[nH]c3c2)cc(N2C[C@@H](C(=O)Nc3ccccc3)CC[C@H]2C)n1 [GSK2298859],0,0,1,25,0,12,12,16,43,8,36,0,0,0,0,15,0,9,0,21
COc1cccc(CNC(=O)NC2CCN(c3ccnc(Nc4ccc(F)cc4)n3)C2)c1 (stereo not drawn) [GSK1379723],0,12,0,24,0,9,11,37,49,6,19,0,0,0,3,7,10,17,0,0
CNCc1ccc2nc(NC(=O)c3ccc(C(C)(C)C)cc3)cn2c1,0,13,40,0,21,0,8,22,25,15,15,0,17,14,19,0,18,2,9,0
COC(=O)C(Cc1ccccc1)NC(=O)NC1CCN(c2ccnc(Nc3ccc(F)cc3)n2)C1 (stereo not drawn) [GSK1379714],7,0,0,0,5,0,43,11,35,3,17,10,0,0,22,29,0,12,0,0
c1ccc(-c2ccnc3[nH]ccc23)cc1 [SB-693578],0,0,0,20,2,19,17,41,0,0,0,4,1,0,47,0,4,14,0,100
Fc1ccc(-c2nc3n(c2-c2ccncc2)CCS3)cc1 [GI98581],14,0,0,0,5,13,0,0,43,6,32,45,0,0,0,12,0,13,0,0
FC(F)(F)c1ccccc1-c1cc(-c2c[nH]nc2-c2ccccn2)ccn1 [GW679396],0,25,0,0,10,0,44,0,16,0,24,1,13,0,7,0,0,20,0,0
COc1cccc(C2=C(Nc3cc(Cl)c(O)c(Cl)c3)C(=O)NC2=O)c1 [SB-390767],8,0,0,26,4,7,0,0,8,0,21,0,0,0,1,13,0,18,7,0
CSc1ccc(-c2nc3n(c2-c2ccncc2)CCC3)cc1 [SKF-105561],0,0,0,0,12,17,10,0,0,0,16,4,0,6,1,0,7,1,0,0
CCn1c(-c2c(N)noc2C)nc2cnccc21 [SB-737856],4,0,0,25,0,0,0,32,4,0,22,0,0,0,3,0,0,0,6,0
